This passage reports inhibition results from ChEMBL document CHEMBL1961873, “Compounds: GSK PKIS; Assays: Nanosyn kinase panel” (2012).

For assay [1], the target named is Platelet-derived growth factor receptor beta (Homo sapiens) (UniProt P09619). To be noted: at 1 µM.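 Note: each value is a mean percent inhibition.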
In assay [2] the target is Tyrosine-protein kinase FRK (Homo sapiens) (UniProt P42685). To be noted: at 0.1 µM.
Assay [3] has the same target. To be noted: at 1 µM.
Assay [4] concerns the target Protein-tyrosine kinase 2-beta (Homo sapiens) (UniProt Q14289). The conditions noted are these: at 0.1 µM.
Assay [5] shares this target. To be noted: at 1 µM.
In assay [6] the target is Proto-oncogene tyrosine-protein kinase receptor Ret (Homo sapiens) (UniProt P07949). The conditions noted are these: at 0.1 µM.
For assay [7] the target is unchanged. The conditions noted are these: at 1 µM.
For assay [8], the system named is Proto-oncogene tyrosine-protein kinase receptor Ret (Homo sapiens), P07949 [V804L]. The conditions noted are these: at 0.1 µM.
Assay [9] shares this test system. The conditions noted are these: at 1 µM.
Assay [10] relates to Proto-oncogene tyrosine-protein kinase receptor Ret (Homo sapiens), P07949 [Y791F]. The conditions noted are these: at 0.1 µM.
Assay [11] shares this test system. The conditions noted are these: at 1 µM.
Assay [12] addresses Macrophage-stimulating protein receptor (Homo sapiens) (UniProt Q04912). To be noted: at 0.1 µM.
Assay [13] shares this target. To be noted: at 1 µM.
Assay [14] has as its target Proto-oncogene tyrosine-protein kinase ROS (Homo sapiens) (UniProt P08922). To be noted: at 0.1 µM.
Assay [15] shares this target. To be noted: at 1 µM.
In assay [16] the target is Proto-oncogene tyrosine-protein kinase Src (Homo sapiens) (UniProt P12931). To be noted: at 0.1 µM.
Assay [17] shares this target. The conditions noted are these: at 1 µM.
Assay [18] deals with Tyrosine-protein kinase Srms (Homo sapiens) (UniProt Q9H3Y6). The conditions noted are these: at 0.1 µM.
The target is the same in assay [19]. The conditions noted are these: at 1 µM.
Assay [20] addresses Tyrosine-protein kinase SYK (Homo sapiens) (UniProt P43405). The conditions noted are these: at 0.1 µM.

Proto-oncogene tyrosine-protein kinase receptor Ret (Homo sapiens), sequence (P07949 whole entry): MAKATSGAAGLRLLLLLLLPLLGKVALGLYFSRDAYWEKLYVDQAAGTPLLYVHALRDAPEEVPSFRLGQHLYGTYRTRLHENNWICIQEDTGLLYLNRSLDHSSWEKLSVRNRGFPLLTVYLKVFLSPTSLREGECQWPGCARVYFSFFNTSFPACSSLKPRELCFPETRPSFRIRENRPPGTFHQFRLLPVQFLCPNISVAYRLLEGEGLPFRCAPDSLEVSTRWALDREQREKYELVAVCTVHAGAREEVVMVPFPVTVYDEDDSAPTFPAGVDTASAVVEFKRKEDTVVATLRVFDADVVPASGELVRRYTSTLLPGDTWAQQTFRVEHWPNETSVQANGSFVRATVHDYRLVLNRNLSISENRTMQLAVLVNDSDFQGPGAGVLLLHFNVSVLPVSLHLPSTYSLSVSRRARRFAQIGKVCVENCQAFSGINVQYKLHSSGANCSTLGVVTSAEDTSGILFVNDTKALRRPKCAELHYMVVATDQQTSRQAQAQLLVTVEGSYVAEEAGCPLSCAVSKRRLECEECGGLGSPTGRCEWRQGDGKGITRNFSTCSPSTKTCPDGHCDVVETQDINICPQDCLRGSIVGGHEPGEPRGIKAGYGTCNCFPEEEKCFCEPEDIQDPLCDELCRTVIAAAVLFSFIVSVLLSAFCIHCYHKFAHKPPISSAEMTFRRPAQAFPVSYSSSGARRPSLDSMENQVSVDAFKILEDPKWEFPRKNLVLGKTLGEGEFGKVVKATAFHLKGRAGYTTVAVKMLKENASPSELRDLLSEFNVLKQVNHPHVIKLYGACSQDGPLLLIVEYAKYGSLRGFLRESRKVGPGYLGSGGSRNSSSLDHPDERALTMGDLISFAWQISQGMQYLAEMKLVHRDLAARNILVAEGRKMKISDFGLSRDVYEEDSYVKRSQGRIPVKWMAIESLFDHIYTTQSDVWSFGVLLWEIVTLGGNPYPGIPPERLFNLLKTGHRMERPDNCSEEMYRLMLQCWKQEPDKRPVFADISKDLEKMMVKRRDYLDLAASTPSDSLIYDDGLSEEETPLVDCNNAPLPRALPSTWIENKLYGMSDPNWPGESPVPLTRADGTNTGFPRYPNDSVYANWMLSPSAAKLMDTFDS
Proto-oncogene tyrosine-protein kinase receptor Ret (Homo sapiens), P07949 [V804L], sequence (P07949 whole entry V804L): as the sequence (P07949 whole entry) above, with V804L counted along it
Proto-oncogene tyrosine-protein kinase ROS (Homo sapiens), sequence (P08922 whole entry): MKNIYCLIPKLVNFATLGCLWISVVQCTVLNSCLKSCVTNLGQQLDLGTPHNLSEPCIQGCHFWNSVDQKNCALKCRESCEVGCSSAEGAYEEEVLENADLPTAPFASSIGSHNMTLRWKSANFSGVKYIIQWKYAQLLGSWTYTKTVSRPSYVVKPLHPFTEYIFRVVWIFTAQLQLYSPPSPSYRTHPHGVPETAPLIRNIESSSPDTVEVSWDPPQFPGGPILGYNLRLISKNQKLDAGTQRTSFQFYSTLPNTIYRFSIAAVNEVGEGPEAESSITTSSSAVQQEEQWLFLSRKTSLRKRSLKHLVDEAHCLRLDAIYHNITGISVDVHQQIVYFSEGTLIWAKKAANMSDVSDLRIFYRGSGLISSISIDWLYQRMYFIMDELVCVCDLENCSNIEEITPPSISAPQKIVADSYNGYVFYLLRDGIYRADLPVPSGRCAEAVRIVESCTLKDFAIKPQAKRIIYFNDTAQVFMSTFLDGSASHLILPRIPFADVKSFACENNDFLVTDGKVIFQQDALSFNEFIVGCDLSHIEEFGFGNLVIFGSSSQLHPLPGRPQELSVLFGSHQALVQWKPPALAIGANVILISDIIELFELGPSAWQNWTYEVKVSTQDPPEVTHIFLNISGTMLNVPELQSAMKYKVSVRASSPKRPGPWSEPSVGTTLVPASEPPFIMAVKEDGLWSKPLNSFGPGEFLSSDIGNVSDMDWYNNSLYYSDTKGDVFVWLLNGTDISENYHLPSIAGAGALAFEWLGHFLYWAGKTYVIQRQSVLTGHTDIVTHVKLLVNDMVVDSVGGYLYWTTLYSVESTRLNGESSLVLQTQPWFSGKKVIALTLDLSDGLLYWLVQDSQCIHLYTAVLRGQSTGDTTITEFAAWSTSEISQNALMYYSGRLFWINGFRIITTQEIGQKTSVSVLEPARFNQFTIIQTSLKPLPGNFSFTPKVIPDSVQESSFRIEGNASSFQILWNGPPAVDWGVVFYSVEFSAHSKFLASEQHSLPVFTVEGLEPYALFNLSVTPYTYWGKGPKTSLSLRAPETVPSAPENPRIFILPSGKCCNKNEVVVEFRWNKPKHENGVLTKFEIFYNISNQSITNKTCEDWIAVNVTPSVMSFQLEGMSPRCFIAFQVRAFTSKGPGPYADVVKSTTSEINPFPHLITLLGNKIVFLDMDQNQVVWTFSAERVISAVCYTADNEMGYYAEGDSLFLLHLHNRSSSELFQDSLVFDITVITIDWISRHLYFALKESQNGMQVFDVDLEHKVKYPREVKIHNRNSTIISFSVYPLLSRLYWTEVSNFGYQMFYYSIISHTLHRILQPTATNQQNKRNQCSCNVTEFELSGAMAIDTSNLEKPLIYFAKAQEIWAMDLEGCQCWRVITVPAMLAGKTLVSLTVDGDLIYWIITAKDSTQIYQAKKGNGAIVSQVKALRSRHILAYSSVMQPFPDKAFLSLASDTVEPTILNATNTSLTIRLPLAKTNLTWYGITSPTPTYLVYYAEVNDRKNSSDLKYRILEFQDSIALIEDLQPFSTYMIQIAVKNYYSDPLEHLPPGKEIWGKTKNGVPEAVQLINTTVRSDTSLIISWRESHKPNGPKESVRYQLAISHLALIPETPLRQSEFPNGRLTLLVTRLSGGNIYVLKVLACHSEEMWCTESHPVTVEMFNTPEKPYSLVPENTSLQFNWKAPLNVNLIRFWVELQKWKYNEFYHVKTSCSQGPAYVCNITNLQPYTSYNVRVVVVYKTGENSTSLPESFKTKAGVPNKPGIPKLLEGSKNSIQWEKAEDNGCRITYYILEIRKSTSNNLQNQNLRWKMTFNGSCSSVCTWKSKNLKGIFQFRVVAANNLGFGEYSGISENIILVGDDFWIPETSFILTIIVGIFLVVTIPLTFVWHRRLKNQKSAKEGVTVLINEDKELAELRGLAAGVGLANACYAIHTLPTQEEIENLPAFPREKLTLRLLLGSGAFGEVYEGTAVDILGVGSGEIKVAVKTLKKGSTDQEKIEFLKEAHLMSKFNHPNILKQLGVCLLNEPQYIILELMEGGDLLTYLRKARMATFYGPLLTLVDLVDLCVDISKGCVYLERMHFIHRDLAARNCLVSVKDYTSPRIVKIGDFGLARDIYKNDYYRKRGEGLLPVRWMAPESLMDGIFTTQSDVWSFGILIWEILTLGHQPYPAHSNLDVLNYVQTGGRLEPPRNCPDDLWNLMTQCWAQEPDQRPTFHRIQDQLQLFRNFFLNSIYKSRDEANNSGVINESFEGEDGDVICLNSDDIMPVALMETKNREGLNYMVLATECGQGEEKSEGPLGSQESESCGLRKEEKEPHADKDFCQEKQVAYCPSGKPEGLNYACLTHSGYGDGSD
Protein-tyrosine kinase 2-beta (Homo sapiens), sequence (Q14289 whole entry, looked up): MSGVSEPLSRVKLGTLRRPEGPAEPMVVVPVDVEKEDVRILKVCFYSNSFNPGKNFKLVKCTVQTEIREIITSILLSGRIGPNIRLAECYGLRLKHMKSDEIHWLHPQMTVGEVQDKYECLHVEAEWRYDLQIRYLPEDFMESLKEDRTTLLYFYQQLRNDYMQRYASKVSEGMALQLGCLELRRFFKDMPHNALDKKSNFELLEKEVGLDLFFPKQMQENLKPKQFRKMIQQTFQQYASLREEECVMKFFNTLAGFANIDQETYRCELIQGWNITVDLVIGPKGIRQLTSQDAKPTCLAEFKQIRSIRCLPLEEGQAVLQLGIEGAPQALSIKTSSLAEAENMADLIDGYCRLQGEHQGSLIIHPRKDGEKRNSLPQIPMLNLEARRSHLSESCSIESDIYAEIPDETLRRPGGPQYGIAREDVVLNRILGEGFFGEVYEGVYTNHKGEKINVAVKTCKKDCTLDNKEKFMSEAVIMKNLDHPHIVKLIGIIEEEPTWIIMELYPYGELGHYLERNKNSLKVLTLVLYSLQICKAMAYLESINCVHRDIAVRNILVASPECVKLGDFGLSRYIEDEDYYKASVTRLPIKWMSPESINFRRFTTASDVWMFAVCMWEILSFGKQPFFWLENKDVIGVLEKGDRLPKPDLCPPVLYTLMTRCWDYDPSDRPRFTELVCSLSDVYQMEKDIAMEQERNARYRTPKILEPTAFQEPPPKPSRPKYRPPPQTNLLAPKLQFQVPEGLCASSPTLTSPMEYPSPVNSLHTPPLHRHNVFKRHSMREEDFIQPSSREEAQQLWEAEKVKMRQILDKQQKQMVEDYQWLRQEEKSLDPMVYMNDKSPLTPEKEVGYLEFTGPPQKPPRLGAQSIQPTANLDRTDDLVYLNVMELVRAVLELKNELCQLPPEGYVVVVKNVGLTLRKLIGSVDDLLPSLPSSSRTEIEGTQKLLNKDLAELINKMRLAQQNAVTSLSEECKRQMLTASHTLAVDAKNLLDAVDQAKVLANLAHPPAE
Tyrosine-protein kinase Srms (Homo sapiens), sequence (Q9H3Y6 whole entry): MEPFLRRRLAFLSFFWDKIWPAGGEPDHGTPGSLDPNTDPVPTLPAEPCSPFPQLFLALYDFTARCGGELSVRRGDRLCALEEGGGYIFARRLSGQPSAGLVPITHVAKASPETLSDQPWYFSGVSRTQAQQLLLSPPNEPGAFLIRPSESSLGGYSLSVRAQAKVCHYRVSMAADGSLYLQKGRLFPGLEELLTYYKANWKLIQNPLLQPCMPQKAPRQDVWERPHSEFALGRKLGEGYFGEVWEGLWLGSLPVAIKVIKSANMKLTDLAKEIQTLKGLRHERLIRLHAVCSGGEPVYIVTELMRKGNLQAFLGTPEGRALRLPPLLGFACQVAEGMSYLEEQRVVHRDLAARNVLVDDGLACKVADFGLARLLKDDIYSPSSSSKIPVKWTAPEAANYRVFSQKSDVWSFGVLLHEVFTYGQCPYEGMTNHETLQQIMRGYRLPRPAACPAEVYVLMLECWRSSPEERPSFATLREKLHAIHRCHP
Proto-oncogene tyrosine-protein kinase receptor Ret (Homo sapiens), P07949 [Y791F], sequence (P07949 whole entry Y791F): as the sequence (P07949 whole entry) above, with Y791F counted along it

One may read the inhibition as the relative decrease from the control value, in per cent. Take `COc1cccc(-n2ncc3c(N/N=C/c4ccc(C)cc4)ncnc32)c1`: the inhibition came out at 21.1% in assay [1]; 2.86% in [2]; 5.6% in assay [3]; 4.06% in [4]; 15.8% in [5]; 3% in assay [6]. Moreover, the inhibition is 11.5% in assay [7]; 3.72% in assay [8]; 10.2% in [9]; 4.38% in [10]; 13.9% in assay [11]; 2.1% in assay [12]. Also, the inhibition in [13] was 9.64%; in assay [14], 14.2%; in assay [15], 38.4%; in assay [16] it was 14.2%; in assay [17], 32.9%; in assay [18], -2.37%. For the same molecule, the figures for the inhibition in [19] and in assay [20] were -0.01% and 0.52%, respectively.

Consider `COc1ccc2ncnc(Nc3ccc(OCc4ccccc4)cc3)c2c1`, for which the inhibition in assay [1] is 7.02%; in assay [2] it was 0.42%; in assay [3], 0.42%; in assay [4] it was -1.91%; in assay [5], 5.66%; in assay [6], 3.22%. Further, the inhibition in assay [7] worked out at 5.23%; in assay [8], 0.54%; in assay [9] it was 7.26%; in assay [10], 4.16%; in [11], 11.5%; in [12], 2.03%. In addition, the inhibition in assay [13] was 4.46%; in [14], 1.06%; in assay [15], 3.14%; in [16], 2.84%; in [17], 8.82%; in assay [18] it was -1.19%. For the same molecule, the inhibition was 0.6% in [19] and -3.74% in [20].

`N#Cc1c(NC(=O)c2ccccc2F)sc2c1CCCC2`: the inhibition was 3.62% in assay [1]; -0.85% in assay [2]; -1.09% in assay [3]; -8.67% in assay [5]; -2% in assay [6]; 3.21% in [7]. Moreover, the inhibition in [8] was 0.24%; in assay [9] it was 2.29%; in assay [10], -0.3%; in [11], 1.78%; in assay [12], -0.97%; in [13] it was -3.33%. The inhibition in [14] is 1.04%; in [15], 0.32%; in assay [16] it was -4.11%; in assay [17], -4.48%; in assay [18], 2.55%; in assay [19], 1.79%. In [20], the inhibition is 0.7%.

On to `COc1ccc(-c2nn3ncccc3c2-c2ccnc(Nc3cccc(C(F)(F)F)c3)n2)cc1`, for which the inhibition in assay [1] was found to be 5.95%; in [2], 1.12%; in assay [3], 2.91%; in assay [4], 6.13%; in [5], 6.4%; in assay [6] it was 2.63%. For the same molecule, the inhibition in assay [8] was 2.06%; in assay [9] it was 3.74%; in assay [10], 3.38%; in [11] it was 6.6%; in assay [12], 0.53%; in assay [13], -3.48%. Also, the inhibition is 2.58% in [14]; 4.13% in assay [15]; 6.2% in [16]; 10% in assay [17]; -1.6% in assay [18]; 1.75% in assay [19]. The inhibition in [20] was -1.06%.

Regarding `COc1cc2ncn(-c3cc(OCc4ccccc4S(C)(=O)=O)c(C#N)s3)c2cc1OC`, the inhibition in assay [1] amounted to 78.1%; in assay [2], 3.38%; in [3] it was 4.36%; in assay [4] it was 12%; in assay [5], 25.6%; in assay [6], 18.2%. The inhibition is 63.7% in [7]; 11.3% in assay [8]; 53.6% in assay [9]; 23.2% in assay [10]; 59.1% in [11]; -3.29% in assay [12]. Besides, the inhibition is 8.3% in assay [13]; 27.4% in assay [14]; 68.7% in assay [15]; 3.54% in assay [16]; 50.1% in assay [17]; 2.07% in assay [18]. In addition, the inhibition was 26.9% in [19] and -8.27% in assay [20].

Take `COC(=O)c1cncc(/C=C/c2c(C)cc(O)cc2C)c1`: the inhibition in assay [1] was determined as 36.7%; in assay [2] it was 2.26%; in [3], 6.54%; in assay [4] it was 9.3%; in assay [5], 10.1%; in [6] it was 2.45%. Besides, the inhibition in assay [7] was 5.3%; in [8], 2.74%; in assay [9] it was 7.8%; in assay [10] it was 0.65%; in [11] it was 15.2%; in assay [12], -3.36%. In addition, the inhibition in assay [13] stood at 7.09%; in assay [15], 6.7%; in assay [16], 11.8%; in assay [17], 38.2%; in assay [18], 0.39%; in assay [19], 12.7%. Also, in assay [20], the inhibition is -5.74%.

As to `Cc1cc(Cl)cc2c1NC(=O)C2=NNc1ccc(S(N)(=O)=O)cc1`, the inhibition in [1] is 6.52%; in assay [2], 1.54%; in assay [3], 3.32%; in [6] it was 2.45%; in assay [7], -0.28%; in assay [8], 3.83%. For the same molecule, the inhibition in assay [9] is 7.51%; in [10] it was -0.41%; in assay [11], 11%; in assay [12], 0.92%; in assay [13] it was 0.34%; in assay [14], 2.22%. The inhibition is 3.14% in assay [15]; 5.04% in assay [16]; 5.85% in [17]; -1.17% in assay [18]; -2.07% in assay [19]; -4.26% in assay [20].

`COc1cc2ncnc(Nc3ccc(C)c(O)c3)c2cc1OC`: the inhibition in [1] turned out to be 76.6%; in [2], 7.74%; in assay [3] it was 19.9%; in [4], 12.5%; in assay [5] it was 18.9%; in [6], 83.6%. The inhibition in assay [7] came to 89.4%; in [8], 3.3%; in assay [9], 11.3%; in assay [10], 76.8%; in assay [11], 90.1%; in [12], 1.46%. Further, the inhibition in assay [13] was determined as 2.44%; in [14], 1.94%; in assay [15] it was 10.2%; in assay [16], 22.9%; in assay [17], 70.5%; in assay [18] it was 2.71%. Besides, the inhibition in assay [19] was 18.7%; in assay [20] it was -4.37%.

For `[O-][S+]1CCN(Cc2ccc(-c3ccc4ncnc(Nc5ccc(OCc6ccccc6)c(Cl)c5)c4c3)o2)CC1`, the inhibition in assay [1] came to 4.43%; in [2] it was 0.22%; in [3] it was 1.48%; in [4] it was 6.05%; in assay [5], 1.47%; in [6] it was 3.12%. The inhibition turned out to be 3.49% in assay [7]; 2.69% in assay [8]; 3.13% in [9]; 4.06% in assay [10]; 5.41% in assay [11]; 1.76% in assay [12]. Further, the inhibition in assay [13] was 1.89%; in [14], 2.65%; in [15], 3.8%; in assay [16], 1.76%; in assay [17], 6.34%; in [18] it was -2.27%. Further, the inhibition in [19] was -2%; in assay [20] it was 1.18%.

With `CCn1c(-c2nonc2N)nc2c(C#CC(C)(C)O)nc(OCCNC)cc21`, the inhibition in [1] was determined as 24.2%; in assay [2], 3.46%; in [3], 3.09%; in assay [4], 8.7%; in [5], 10.6%; in assay [6], 8.91%. Moreover, the inhibition was 23.6% in assay [7]; 2.4% in assay [8]; 4.07% in assay [9]; 7.43% in [10]; 28.9% in assay [11]; 6.88% in [12]. Besides, the inhibition is 6.88% in assay [14]; 6.96% in assay [15]; 8.38% in assay [16]; 11.9% in [17]; -1.55% in assay [18]; -2.34% in [19]. The inhibition in assay [20] was 1.27%.

As for `Cc1nc(-c2ccccc2)n2nc(NCCCN3CCOCC3)ncc12`, the inhibition in assay [1] stood at 5.95%; in assay [2], 3.57%; in [3] it was 2.61%; in assay [4], 1.99%; in [5] it was 10.1%; in [6] it was 0.76%. In addition, the inhibition in [7] is 6.88%; in [8], 2.64%; in assay [9], 7.97%; in assay [10], 4.35%; in [11], 4.86%; in assay [12], 2.7%. The inhibition in assay [13] was -3.01%; in assay [14], 4.45%; in assay [15], 2.41%; in assay [16], 6.46%; in assay [17], 6.81%; in assay [18], 2.65%. Moreover, the values for the inhibition in assay [19] and in [20] were 2.27% and 1.44%, respectively.

For `COc1cc(Nc2nccc(-c3cnn4ncccc34)n2)cc(OC)c1`, the inhibition was 84.5% in [1]; 1.76% in assay [2]; 5.05% in assay [3]; 38.9% in assay [4]; 95.9% in [5]; 9.58% in assay [6]. Also, the inhibition is 25.4% in assay [7]; 6.17% in [8]; 33.5% in assay [9]; 4.62% in assay [10]; 33.6% in assay [11]; 4% in assay [12]. The inhibition in assay [13] is 22.3%; in assay [14], 57%; in assay [15], 87%; in assay [16], 17.1%; in assay [17], 63.9%; in assay [18], 0.34%. Besides, the inhibition in assay [19] is 6.85%; in [20] it was -0.4%.

With `Nc1ccc(C#Cc2cncnc2Nc2ccc(OCc3cccc(F)c3)c(Cl)c2)cc1`, the inhibition in [1] was 3.64%; in assay [2] it was 0.8%; in [3] it was 1.06%; in [4] it was -4.77%; in assay [5], 0.23%; in assay [6], 6.12%. Besides, the inhibition was 7.18% in [7]; 9.98% in assay [8]; 3.18% in assay [9]; 2.75% in [10]; 4.06% in assay [11]; 7.87% in assay [12]. In addition, the inhibition is 1.71% in assay [13]; 1.61% in assay [14]; 3.55% in [15]; 5.95% in assay [16]; 3.71% in assay [17]; -2.09% in [18]. Also, the inhibition in assay [19] was -0.77%; in [20], -0.35%.

With `NS(=O)(=O)c1cccc(Nc2cc(-c3ccc(F)cc3)n[nH]2)c1`, the inhibition in [1] was 38%; in assay [2], 1.05%; in assay [3], 2.07%; in [4], 7.64%; in assay [5], 12.6%; in assay [6] it was 4.74%. For the same molecule, the inhibition in assay [7] is 17.9%; in assay [8], 5.42%; in assay [9], 25.3%; in assay [10] it was 3.26%; in assay [11], 23.6%; in assay [12] it was -6.54%. In addition, the inhibition in assay [13] was 8.51%; in [14], 4.34%; in assay [15], 4.36%; in assay [16] it was 3.21%; in [17], 10.4%; in [18], -0.24%. Also, the inhibition in [19] was 2.26%; in assay [20], -3.53%.
